Screen size: about 1,700 compounds; about 1,100 (65%) were called active.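 Rule for the calls: active = duplicate-averaged calcium response above the buffer-only control mean plus 5 SD of those controls; inactive = the rest.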 The set was probably picked from earlier hits. Not all results are given here.
Experiment: enhanced carbachol calcium response, M3R/RGS4 cells, RGS4 inhibitor project, cell-based, validation screen, HEK293 M3R/RGS4, calcium flux (AID 492999);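 for calcium response: integrated fluorescence ratio F max minus min over baseline F0; higher response in RGS4-induced cells means RGS4 inhibition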
Details: HEK293 M3R/RGS4, carbachol calcium Fluo-4 fluorescence, at 10 µM, carbachol added at its EC20; active compounds read high, 0 = buffer wells, 100 = carbachol control

Row | SMILES | calcium response
1 | COc1cc(/C=C2/C(=O)NN(c3cccc(Cl)c3)C2=O)cc(Br)c1O | 30.5% (active)
2 | C[C@H](NC(=O)c1nc[nH]c1C(=O)NCC(=O)OC(C)(C)C)c1ccccc1 | 13% (active)
3 | COc1ccc(C(C[N+](=O)[O-])n2nc(C)cc2C)cc1 (centres undefined) | 10% (active)
4 | Cn1c(-c2ccco2)nc2cc3ccccc3cc21 | inactive
5 | Cc1ccc(SC(CC(=O)c2ccc(C(C)(C)C)cc2)C(=O)O)cc1 (centres undefined) | inactive
6 | COc1ccc(NCc2nnc(SCc3ccccc3)n2-c2ccc(OC)cc2)cc1 | inactive
7 | O=C(/C=C/c1ccc(Cl)c([N+](=O)[O-])c1)c1cccnc1 | 9% (active)
8 | O=C1Nc2ccc(Br)cc2/C1=N/N=C/C1=C(N2CCOCC2)C(=C\c2ccccc2)/CC1 | 18.5% (active)
9 | O=C(/C=C/Sc1ncn[nH]1)c1ccc(Cl)cc1 | 45.5% (active)
10 | COc1ccc(/C(O)=C2/C(=O)C(=O)N(c3nc(C)c(C)s3)C2c2ccco2)cc1 (centres undefined) | inactive
11 | O=[N+]([O-])c1c(NCCO)cc(Sc2nc3ccccc3s2)c2nonc12 | inactive
12 | CCc1ccc(C2C(C#N)=C(N)N(N3CCOCC3)C3=C2C(=O)CC(C)(C)C3)s1 (centres undefined) | inactive
13 | Cc1ccc(Nc2nc(N)nc(CN3CCN(Cc4ccccc4)CC3)n2)cc1Cl | inactive
14 | CCOC(=O)C1CCN(C(c2cc3cc(C)cc(C)c3[nH]c2=O)c2nnnn2C2CCCCC2)CC1 (centres undefined) | 18% (active)
15 | O=C(Nc1ccccc1)OCc1cc(-c2ccc(Cl)cc2)on1 | inactive
16 | Nc1ccccc1SC(C[N+](=O)[O-])c1ccccc1 (centres undefined) | 38.5% (active)
17 | COc1ccc(-c2csc(Nc3ccc(O)cc3)n2)cc1 | 10% (active)
18 | CCOC(=O)[C@@H]1[C@H]2COc3ccc(Br)cc3[C@H]2N2C(=O)N(c3ccc(Cl)cc3)C(=O)[C@@]12C | inactive
19 | O=[N+]([O-])/C=C/c1ccc2c(ccn2Cc2ccccc2)c1 | 56.5% (active)
20 | O=S(=O)(Nc1nccs1)c1ccc2c(c1)OCCO2 | inactive
21 | O=C(NCCCc1ccccc1)C1CCC(CNc2c(N3CCCCC3)c(=O)c2=O)CC1 (centres undefined) | inactive
22 | Cc1ccc(S/C(=N\S(=O)(=O)c2ccc(Cl)cc2)c2ccccc2)cc1 | inactive
23 | COc1ccccc1C1C(C#N)=C(N)Oc2c1c(-c1ccccc1)nn2-c1ccccc1 (centres undefined) | 34.5% (active)
24 | Cc1cc(C)nc(S/C=C/C(=O)c2ccccc2)n1 | 19.5% (active)
25 | C1=C(N2CCOCC2)/C(=C/c2nc3ccccc3[nH]2)CC1 | 49% (active)
26 | COCCCNC(=S)N(CCN(C)C)Cc1cc2cc3c(cc2[nH]c1=O)OCCO3 | inactive
27 | C=C(C)C(=O)O[C@H]1C/C(C)=C\C(=O)/C=C(\C)[C@H](O)[C@@H]2OC(=O)C(=C)[C@@H]21 | 26.5% (active)

Row | SMILES | calcium response
28 | O=C(/C=C/c1ccc(Cl)c([N+](=O)[O-])c1)c1ccc(O)cc1 | 22% (active)
29 | COc1ccc(OC)c(S(=O)(=O)N2CCCC(C(=O)N3CCC(C(N)=O)CC3)C2)c1 (centres undefined) | inactive
30 | CCOc1ccc(/C=N/NC(=O)CSc2ccccn2)cc1O | inactive
31 | CC(C)c1nc(SCC(=O)Nc2cccc(C(=O)O)c2)c2c3c(sc2n1)CCCC3 | 27.5% (active)
32 | CCC(c1nnnn1Cc1ccco1)N(Cc1cc2cc(OC)ccc2[nH]c1=O)C1CCCCC1 (centres undefined) | inactive
33 | Cc1nc(-c2ccccc2)sc1C(=O)/C=C/c1ccccc1 | 10% (active)
34 | Oc1ccc(/C=N/Nc2ccc(C(F)(F)F)cn2)cc1O | 16.5% (active)
35 | CCOc1ccc(NC(=O)C/C(C)=N/NC(=O)Cc2cccs2)cc1 | inactive
36 | COC(=O)C1CCN(C(=O)c2cc(=O)[nH]c3ccccc23)CC1 | inactive
37 | O=C1c2ccccc2NC(c2ccc(-c3cccc(Cl)c3)o2)N1O (centres undefined) | 24.5% (active)
38 | Cc1nn(C(C)C(=O)N2CCOCC2)c(=O)c2nn(-c3ccccc3)c(C)c12 (centres undefined) | inactive
39 | O=C(Nc1ccc(Cl)cc1)OCc1cc(-c2ccccc2)on1 | inactive
40 | c1ccc(C[C@H]2CNCCN2CCC23CC4CC(CC(C4)C2)C3)cc1 | 26.5% (active)
41 | CC(C)Cc1nc(Nc2ccc(S(=O)(=O)N3CCCC3)cc2)c2nnn(Cc3ccccc3)c2n1 | inactive
42 | O=C(O)c1ccc2c(c1)C(=O)N(c1ccc(/C=C/C(=O)c3ccccc3)cc1)C2=O | 93% (active)
43 | COc1cc(/C=C2/SC(=S)N(Cc3ccccc3)C2=O)cc(OC)c1O | inactive
44 | C=CCSc1nc2c(c(=O)[nH]1)C(C(C)C)C(C#N)=C(N)O2 (centres undefined) | 26% (active)
45 | Cc1cc(-c2n[nH]c(=S)n2/N=C/C(Br)=C/c2ccccc2)n[nH]1 | 18% (active)
46 | Cc1ccc(C)c(Cn2nnc3c(=O)[nH]c(C(=O)Nc4ccc(F)cc4)nc32)c1 | 56.5% (active)
47 | O=C(COC(=O)c1cccc(Br)c1)Nc1cccc2c1C(=O)c1ccccc1C2=O | inactive
48 | CCn1c(O)c(N=NC2=NC(=O)CS2)c2cc(C)ccc21 | inactive
49 | Nc1cccc(-c2cc(-c3ccccc3)nc(-c3cccc(N)c3)n2)c1 | 13.5% (active)
50 | Cc1ccc(/C=C2\CCn3c2nc2cc(C(=O)O)ccc2c3=O)c(C)c1 | 52% (active)
51 | O=C1NC(c2ccc(-c3ccccc3[N+](=O)[O-])o2)C(C(=O)c2ccc(Cl)cc2)C(O)(C(F)(F)F)N1 (centres undefined) | 18.5% (active)
52 | COc1cc2c(cc1O)C(SC)=NC(C)(C)C2 | 26.5% (active)
53 | CCOC(=O)C1=NN(c2ccc(Cl)cc2)/C(=C/C2=NCCc3cc(OC)c(OC)cc32)S1 | 10.5% (active)
54 | COC(=O)Cn1cc(/C=C/[N+](=O)[O-])c2ccccc21 | 33.5% (active)

Row | SMILES | calcium response
55 | CCCCC1S/C(=N/N=C/c2cccs2)NC1=O (centres undefined) | 18% (active)
56 | C=CCOc1ccc(/C=C2/C(=O)ON=C2C)cc1OCC | 14.5% (active)
57 | C#CCOc1ccc(/C=C2/C(=O)NN(c3ccccc3)C2=O)cc1OC | 9% (active)
58 | O=C(CCN1CCc2ccccc2C(O)(c2ccccc2)C1)c1ccc2c(c1)OCCO2 (centres undefined) | 100% (active)
59 | CNCC(O)c1ccc(O)c(O)c1 (centres undefined) | 21.5% (active)
60 | Cc1nn2c(=O)cc(COC(=O)c3ccc(NC(=O)C(C)(C)C)cc3)nc2s1 | inactive
61 | Cc1ccsc1/C=N/n1c(=S)[nH]nc(C)c1=O | 22.5% (active)
62 | CCCCOC(=O)CNc1nnc(SCC(=O)OCC)[nH]c1=O | 63.5% (active)
63 | Brc1ccc(-c2csc(N/N=C/c3cccnc3)n2)cc1 | 7.5% (active)
64 | CCc1nnc(NS(=O)(=O)c2ccc(N=Cc3c(C)[nH]n(-c4ccc(C)cc4)c3=O)cc2)s1 | inactive
65 | Cc1ccc(Sc2cc(N3CCOCC3)nc(-c3ccccc3)n2)cc1 | 28% (active)
66 | C#CCOc1ccc(/C=C2/C(=O)ON=C2C)cc1OCC | 16% (active)
67 | CNc1nc(Nc2ccc(C)c(Cl)c2)nc(N)c1[N+](=O)[O-] | 6% (active)
68 | Cc1nc(Nc2ccc(S(=O)(=O)N3CCCC3)cc2)c2nnn(Cc3ccccc3)c2n1 | inactive
69 | Cc1c(NC(=O)c2coc(=O)c(Br)c2)c(=O)n(-c2ccccc2)n1C | 24.5% (active)
70 | COc1ccc(S(=O)(=O)Nc2ccc(O)c(Sc3nc4ccccc4s3)c2)cc1 | 23% (active)
71 | CC(=O)Nc1ccc(S(=O)(=O)Nc2nc(-c3ccc(C(C)(C)C)cc3)cs2)cc1 | 19.5% (active)
72 | O=C(O)c1ccc2c(=O)n3c(nc2c1)/C(=C/c1ccc(Cl)c([N+](=O)[O-])c1)CC3 | inactive
73 | CCc1ccc2oc(-c3ccc(N)cc3)nc2c1 | 17% (active)
74 | COc1cc(Br)cc(/C=N/c2ncn[nH]2)c1O | 8% (active)
75 | Oc1ccc(-c2[nH]ncc2-c2nc3ccccc3s2)c(O)c1 | 12% (active)
76 | Cc1ccc(NC(=O)c2c(NC(=O)CCC(=O)O)sc3c2CCCCC3)cc1 | inactive
77 | O=C(O)C(c1ccccc1)N1C(=O)/C(=C\c2ccc(-c3cccc(Cl)c3)o2)SC1=S (centres undefined) | 13.5% (active)
78 | CS(=O)(=O)N(CC(O)Cn1c2ccccc2c2ccccc21)c1cccc2ccccc12 (centres undefined) | 14.5% (active)
79 | COc1ccc(/C=C/C(=O)c2ccc(OC)cc2O)cc1 | inactive
